Assay results published in PubChem BioAssay AID1159580 (chemical genetic matrix, 2015).
Values joined by “and” are separate entries in the source; they are usually repeats but may differ in a detail not shown here. Equal entries are not always repeated. Among all 5,500 compounds or so, about 2,000 (36%) were called active. Another 18% or so got no clear call; they are omitted. Cut-off read from the data, not from the text of the source: active = normalized growth mostly below about 0.91 (no sharp cut-off); inconclusive = no clear call, values can overlap the other calls; inactive = mostly above about 0.92. The list shows a part of the results.

Assay: chemical genetic growth profiling, strain panel (AID 1159580);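 note: tested at 20 µM; growth read once vehicle control cultures reached saturation at 30 °C; 1 = growth at the plate median or of vehicle wells; lower values mean less growth of the strain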
Details: S. cerevisiae deletion strains, growth OD
[1] = locus YHR030C, strain SLT2, stronger effect = lower value
[2] = locus YHR079C, strain IRE1, stronger effect = lower value
[3] = locus YJL095W, strain BCK1, stronger effect = lower value
[4] = locus YJR066W, strain TOR1, stronger effect = lower value
[5] = locus YLR113W, strain HOG1, stronger effect = lower value
[6] = locus YNL183C, strain NPR1, stronger effect = lower value
[7] = locus YOR231W, strain MKK1, stronger effect = lower value
[8] = locus YPL256C, strain CLN2, stronger effect = lower value

Measured: normalized growth

COCCCOc1ccnc(CS(=O)c2nc3ccccc3[nH]2)c1C (stereo not given)
inactive: [1] 0.94 | [2] 0.93 | [3] 0.913 | [4] 0.907 | [5] 0.909 | [6] 0.879 | [7] 0.93 | [8] 0.897

CC1(C)S[C@@H]2C(N3C(=O)[C@@H](c4ccccc4)NC3(C)C)C(=O)N2[C@H]1C(=O)O (stereo not given in full)
inactive: locus YAL021C, strain ccr4, stronger effect = lower value 1.03 | locus YAL026C, strain drs2, stronger effect = lower value 1.02 | locus YAL030W, strain snc1, stronger effect = lower value 1 | locus YBL061C, strain skt5, stronger effect = lower value 1.02 | locus YBR009C, strain hhf1, stronger effect = lower value 1.03 | locus YBR021W, strain FUR4, stronger effect = lower value 0.994 | locus YBR023C, strain chs3, stronger effect = lower value 1.04 | locus YBR171W, strain sec66, stronger effect = lower value 1.04 | locus YBR229C, strain ROT2, stronger effect = lower value 1.01 | locus YBR231C, strain swc5, stronger effect = lower value 0.975 | locus YBR279W, strain paf1, stronger effect = lower value 1.02 | locus YCL011C, strain gbp2, stronger effect = lower value 1.03 | locus YCL016C, strain dcc1, stronger effect = lower value 1.06 | locus YCL029C, strain bik1, stronger effect = lower value 1.02 | locus YCL061C, strain MRC1, stronger effect = lower value 1.03 | locus YCL069W, strain vba3, stronger effect = lower value 1.02 | locus YCR088W, strain abp1, stronger effect = lower value 1.02 | locus YDL005C, strain med2, stronger effect = lower value 1.02 | locus YDL035C, strain GPR1, stronger effect = lower value 1 | locus YDL040C, strain nat1, stronger effect = lower value 1.01 | locus YDL074C, strain BRE1, stronger effect = lower value 1.02 | locus YDL101C, strain DUN1, stronger effect = lower value 1.01 | locus YDL185W, strain tfp1, stronger effect = lower value 1.02 | locus YDL192W, strain arf1, stronger effect = lower value 1.03 | locus YDR001C, strain nth1, stronger effect = lower value 1.01 | locus YDR069C, strain doa4, stronger effect = lower value 0.977 | locus YDR101C, strain arx1, stronger effect = lower value 1.01 | locus YDR137W, strain rgp1, stronger effect = lower value 1.11 | locus YDR159W, strain sac3, stronger effect = lower value 0.958 | locus YDR162C, strain NBP2, stronger effect = lower value 1 | locus YDR195W, strain ref2 1.01 | locus YDR297W, strain sur2, stronger effect = lower value 0.98 | locus YDR318W, strain mcm21, stronger effect = lower value 1.02 | locus YDR334W, strain swr1, stronger effect = lower value 1.02 | locus YDR335W, strain msn5, stronger effect = lower value 0.989 | locus YDR388W, stronger effect = lower value 1.03 | locus YDR392W, strain spt3, stronger effect = lower value 0.952 | locus YDR502C, strain sam2, stronger effect = lower value 1.03 | locus YEL003W, strain gim4, stronger effect = lower value 1.02 | locus YEL037C, strain rad23, stronger effect = lower value 1.02 | locus YEL061C, strain CIN8 (second series), stronger effect = lower value 1.02 | locus YEL061C, strain CIN8, stronger effect = lower value 1.01 | locus YER015W, strain faa2, stronger effect = lower value 1 | locus YER016W, strain bim1, stronger effect = lower value 1.01 | locus YER110C, stronger effect = lower value 1.04 | locus YER111C, strain swi4, stronger effect = lower value 1.03 | locus YER155C, strain BEM2 (second series), stronger effect = lower value 0.975 | locus YER155C, strain BEM2, stronger effect = lower value 1 | locus YER167W, strain BCK2, stronger effect = lower value 1 | locus YFR010W, strain ubp6, stronger effect = lower value 1.03 | locus YGL078C, strain dbp3, stronger effect = lower value 1.03 | locus YGL086W, strain mad1, stronger effect = lower value 0.996 | locus YGL167C, strain pmr1, stronger effect = lower value 1.02 | locus YGL173C, strain kem1, stronger effect = lower value 1.03 | locus YGL227W, strain vid30, stronger effect = lower value 1.02 | locus YGL240W, strain doc1, stronger effect = lower value 0.972 | locus YGL248W, strain PDE1, stronger effect = lower value 1.01 | locus YGL253W, strain hxk2, stronger effect = lower value 1.02 | locus YGR078C, strain PAC10, stronger effect = lower value 1 | locus YGR135W, strain pre9, stronger effect = lower value 1.04 | locus YGR252W, strain gcn5, stronger effect = lower value 1.01 | locus YHR013C, strain ard1, stronger effect = lower value 1.06 | locus YHR027C, strain rpn1, stronger effect = lower value 1.02 | [1] 1.01 and 0.988 | locus YHR079C, strain IRE1 (second series), stronger effect = lower value 1.02 | [2] 0.979 | locus YHR094C, strain hxt1, stronger effect = lower value 1.03 | locus YHR129C, strain ARP1, stronger effect = lower value 0.995 | locus YHR142W, strain chs7, stronger effect = lower value 1.05 | locus YHR200W, strain rpn10, stronger effect = lower value 1.03 | locus YIL066C, strain RNR3, stronger effect = lower value 1 | locus YIL073C, strain SPO22, stronger effect = lower value 1.06 | locus YIL125W, strain kgd1, stronger effect = lower value 1.02 | locus YIR030C, strain dcg1, stronger effect = lower value 1.03 | locus YJL092W, strain hpr5, stronger effect = lower value 1.02 | locus YJL095W, strain BCK1 (second series), stronger effect = lower value 0.987 | [3] 1.02 and 0.98 | locus YJL115W, strain asf1, stronger effect = lower value 1.02 | locus YJL129C, strain trk1, stronger effect = lower value 1.04 | locus YJL134W, strain LCB3, stronger effect = lower value 1.01 | locus YJL154C, strain vps35, stronger effect = lower value 1.02 | locus YJL164C, strain tpk1, stronger effect = lower value 1.04 | locus YJL166W, strain qcr8, stronger effect = lower value 1.02 | locus YJL168C, strain set2, stronger effect = lower value 1.03 | locus YJL187C, strain SWE1 (second series), stronger effect = lower value 1 | locus YJL187C, strain SWE1, stronger effect = lower value 0.974 | [4] 0.944 | locus YKL009W, strain mrt4, stronger effect = lower value 0.99 | locus YKL068W, stronger effect = lower value 1.01 | locus YKL085W, strain MDH1 (second series), stronger effect = lower value 1.02 | locus YKL085W, strain MDH1, stronger effect = lower value 1.02 | locus YKL160W, strain elf1, stronger effect = lower value 1.05 | locus YKR001C, strain vps1, stronger effect = lower value 1.04 | locus YKR026C, strain gcn3, stronger effect = lower value 1.02 | locus YKR091W, strain srl3, stronger effect = lower value 1.02 | locus YLL001W, strain dnm1, stronger effect = lower value 1.04 | locus YLL026W, stronger effect = lower value 1.02 | locus YLL041C, strain sdh2, stronger effect = lower value 1 | locus YLR027C, strain aat2, stronger effect = lower value 1 | locus YLR039C, strain RIC1, stronger effect = lower value 1.03 | locus YLR058C, strain SHM2, stronger effect = lower value 1.01 | locus YLR102C, strain apc9, stronger effect = lower value 1.03 | [5] 1 | locus YLR221C, strain rsa3, stronger effect = lower value 1.03 | locus YLR258W, strain gsy2, stronger effect = lower value 0.999 | locus YLR262C, strain YPT6 (second series), stronger effect = lower value 1.11 | locus YLR262C, strain YPT6, stronger effect = lower value 1.05 | locus YLR268W, strain sec22, stronger effect = lower value 1.02 | locus YLR320W, strain mms22, stronger effect = lower value 1.08 | locus YLR330W, strain CHS5, stronger effect = lower value 1 | locus YLR342W, strain FKS1 (second series), stronger effect = lower value 0.997 | locus YLR342W, strain FKS1, stronger effect = lower value 1.03 | locus YLR357W, strain rsc2, stronger effect = lower value 1.01 | locus YLR370C, strain arc18, stronger effect = lower value 1 | locus YLR371W, strain rom2, stronger effect = lower value 1.01 | locus YLR384C, strain iki3, stronger effect = lower value 1.02 | locus YLR418C, strain cdc73, stronger effect = lower value 1.03 | locus YML016C, strain PPZ1, stronger effect = lower value 1.01 | locus YML032C, strain rad52, stronger effect = lower value 1.02 | locus YML120C, strain ndi1, stronger effect = lower value 1.05 | locus YML124C, strain tub3, stronger effect = lower value 1.02 | locus YMR058W, strain fet3, stronger effect = lower value 1.01 | locus YMR078C, strain ctf18, stronger effect = lower value 1.03 | locus YMR125W, strain sto1, stronger effect = lower value 1.03 | locus YMR129W, stronger effect = lower value 1.02 | locus YMR205C, strain PFK2, stronger effect = lower value 0.992 | locus YMR223W, strain ubp8, stronger effect = lower value 1.04 | locus YMR231W, strain pep5, stronger effect = lower value 1.02 | locus YMR263W, strain SAP30, stronger effect = lower value 1 | locus YMR307W, strain GAS1, stronger effect = lower value 1.01 | locus YNL067W, strain RPL9B, stronger effect = lower value 1.01 | locus YNL071W, strain lat1, stronger effect = lower value 1.03 | [6] 0.95 | locus YNL209W, strain ssb2, stronger effect = lower value 1.02 | locus YNL233W, strain BNI4, stronger effect = lower value 1 | locus YNL248C, strain rpa49, stronger effect = lower value 1.03 | locus YNL250W, strain rad50, stronger effect = lower value 1.05 | locus YNL271C, strain bni1, stronger effect = lower value 1.04 | locus YNL298W, strain CLA4, stronger effect = lower value 1.04 | locus YNL307C, strain MCK1, stronger effect = lower value 1.03 | locus YNL322C, strain KRE1 (second series), stronger effect = lower value 1.05 | locus YNL322C, strain KRE1, stronger effect = lower value 1 | locus YNR049C, strain mso1, stronger effect = lower value 0.993 | locus YNR052C, strain pop2, stronger effect = lower value 1.02 | locus YOL006C, strain TOP1, stronger effect = lower value 1.03 | locus YOL012C, strain htz1 0.716 | locus YOL147C, strain pex11, stronger effect = lower value 1.03 | locus YOR001W, strain rrp6, stronger effect = lower value 1.01 | locus YOR061W, strain CKA2, stronger effect = lower value 1.01 | locus YOR069W, strain VPS5, stronger effect = lower value 1 | locus YOR070C, strain gyp1, stronger effect = lower value 1.03 | locus YOR080W, strain dia2, stronger effect = lower value 1.05 | locus YOR083W, strain WHI5, stronger effect = lower value 1.03 | locus YOR106W, strain vam3, stronger effect = lower value 1.02 | locus YOR136W, strain idh2, stronger effect = lower value 1.03 | locus YOR144C, strain elg1, stronger effect = lower value 1.02 | locus YOR184W, strain ser1, stronger effect = lower value 1.05 | [7] 0.997 | locus YOR265W, strain rbl2, stronger effect = lower value 1.03 | locus YOR270C, strain vph1, stronger effect = lower value 1.08 | locus YOR290C, strain snf2, stronger effect = lower value 0.962 | locus YOR316C, strain cot1, stronger effect = lower value 1.03 | locus YPL051W, strain arl3, stronger effect = lower value 1.04 | locus YPL078C, strain atp4, stronger effect = lower value 1.03 | locus YPL106C, strain sse1, stronger effect = lower value 1.01 | locus YPL240C, strain hsp82, stronger effect = lower value 0.985 | [8] 0.982 | locus YPR119W, strain clb2, stronger effect = lower value 1.03 | locus YPR141C, strain kar3, stronger effect = lower value 1.03 | locus YPR163C, strain tif3, stronger effect = lower value 1.04 | locus YPR167C, strain met16, stronger effect = lower value 1.02 | strain wtn01, stronger effect = lower value 1.04
